Hits are enriched below; roughly 3% of the tested compounds scored in any of these assays.
CHT block: inhibitors of human choline transporter CHT; CHT-expressing cells, membrane potential dye, choline response; active compounds read low; High affinity choline transporter 1 (Homo sapiens), Q9GZV3; B-score at 10 µM; 0.86% of 310,000 active;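 active = B-score over 3 SD under the library average, and starting fluorescence ratio not unusually high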;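 also: choline stimulus applied at its EC90 after an EC20 pre-addition; B-score computed on integrated fluorescence ratio after choline addition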
Target sequence (Q9GZV3 whole entry, looked up): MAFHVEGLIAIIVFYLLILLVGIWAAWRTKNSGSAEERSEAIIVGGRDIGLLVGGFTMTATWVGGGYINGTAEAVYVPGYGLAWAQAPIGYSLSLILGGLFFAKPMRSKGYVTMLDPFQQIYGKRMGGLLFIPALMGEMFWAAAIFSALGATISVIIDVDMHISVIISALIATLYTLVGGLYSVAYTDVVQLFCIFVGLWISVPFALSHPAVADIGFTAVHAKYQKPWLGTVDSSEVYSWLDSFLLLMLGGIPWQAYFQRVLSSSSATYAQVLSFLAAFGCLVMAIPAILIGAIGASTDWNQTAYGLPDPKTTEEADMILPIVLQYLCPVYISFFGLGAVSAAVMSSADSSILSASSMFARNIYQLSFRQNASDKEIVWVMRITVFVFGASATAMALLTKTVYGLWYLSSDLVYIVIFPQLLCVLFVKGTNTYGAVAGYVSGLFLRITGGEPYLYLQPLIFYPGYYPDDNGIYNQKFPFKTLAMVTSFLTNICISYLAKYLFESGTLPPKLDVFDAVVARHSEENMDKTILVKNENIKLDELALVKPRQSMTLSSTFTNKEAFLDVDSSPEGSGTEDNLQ
CHT PAM: CHT positive allosteric modulators, primary screen, cell-based, membrane potential dye, choline EC20; B-score at 10 µM; CHT-expressing cells; active compounds read high; LV-AA mutant CHT in HEK293 cells; 0.49% of 310,000 active; High affinity choline transporter 1 (Homo sapiens), Q9GZV3;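 active = initial fluorescence not abnormally high and integrated response B-score, plate-corrected, over 3 SD above library mean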
NLRP3 yeast inh: NALP3 inflammasome inhibitors in reconstituted yeast, primary screen, luminescence, uHTS; inhibition, % at 10 µM; Yeast reconstituted NLRP3/ASC/caspase-1, beta-gal luminescence, 24 h; 0.39% of 330,000 active; AID 2825, 2010;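 active = inhibition of 50% or more; inactive = inhibition below 50%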;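 also: plate controls were induced DMSO wells for no effect and uninduced yeast grown without galactose for full effect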
SUMO Mot1 rescue: yeast Mot1-301 growth rescue at high temperature, primary screen, SUMOylation pathway inhibitor project, S. cerevisiae, ATP luminescence, 38.5C; growth rescue, % at 18.8 µM; S. cerevisiae Mot1-301 growth rescue; percent above DMSO median, 100 means doubled; 1% of 320,000 active; AID 2716, 2010;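 active = every valid replicate shows activation above 250% relative to neutral control wells; inactive = the rest, any valid replicate at or below 250%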;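 also: OY570 slx delta 5 strain wells were the positive control but not used for scaling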
Bfl-1 A1 inh: caspase 3/7 activation in MEF A1-2A-BIM cells, primary screen, A1 inhibitor project, cell-based, luminescence, HTS. Caspase-Glo 3/7 luminescence, 3 h; percent of clofoctol response, vehicle zero. caspase activation, % (test concentration not listed). 0.066% of 330,000 active;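 active = over half of replicate activation scores above 10%, or exactly half above 10 with the replicate mean above 10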
NALP1 yeast inh: NALP1 inflammasome inhibitors in reconstituted yeast, colorimetric, S. cerevisiae, triplicate retest. S. cerevisiae NALP1/ASC/caspase-1 growth, X-gal OD620, 72 h. inhibition, % at 10 µM. 0.61% of 280,000 active; in the data active = inhibition mostly above about 24%, no sharp cut-off; inactive = mostly below about 32%
The depositor's hits bear a star; i = inactive; . = not tested or not shown.

SMILES	CHT block	CHT PAM	NLRP3 yeast inh	SUMO Mot1 rescue	Bfl-1 A1 inh	NALP1 yeast inh
O=C(c1ccccn1)N1CCN(c2cccc(C(F)(F)F)c2)CC1	i	i	-4	363*	0	-6
CCC(=O)N1c2ccc(S(=O)(=O)N3CCN(C)CC3)cc2CC1C (centres undefined)	i	i	3	1	0	34*
COc1ccc(C(=O)/C=C/C(=O)N(CC(=O)NC2CCCCC2)Cc2cccs2)c(O)c1	i	i	22	155	26*	2
O=C(c1cc2ccccc2o1)N1CCN(CCOc2ccccc2)CC1	.	.	36	.	.	.
COc1ccc(NC(=O)CSc2nccn2Cc2ccc(F)cc2)cc1	i	i	30	-12	0	-2
COc1cc(/C=C2\SC(=S)N(NC(=O)c3ccc(O)c(OC)c3)C2=O)ccc1O	i	i	14	-14	0	-14
CC1(C)Cc2c(ccc3ccccc23)C(c2cc3ccccc3oc2=O)=N1	i	i	-12	21	2	34*
C[C@H]1[C@H](C)CC[C@]2(C(=O)O)CC[C@]3(C)C(=CC[C@@H]4[C@@]5(C)C[C@@H](O)[C@H](O)C(C)(C)[C@@H]5CC[C@]43C)[C@H]12	i	i	-1	510*	0	26
COc1cc(/C=C2/C(=N)N3C=CSC3=NC2=O)ccc1OCCCOc1cc(C)ccc1C	i	i	34	-7	8.5*	7
CCOC(=O)C1CCN(CC(C)(C)NS(=O)(=O)c2ccc(Cl)cc2)CC1	i	i	20	338*	0	6
Cc1nc2ccccc2c(C)c1C(=O)c1ccccc1	i	i	-18	-2	1	-8
Cc1ccc(C)n1-c1sc2c(c1C#N)CCC(C)C2 (centres undefined)	i	i	-14	22	1	35*
CCN(CC)c1ccc2c(C)c(CO)c(=O)oc2c1	i	i	4	5	0	2
CCOC(=O)c1[nH]ncc1CN1CCCC(C(=O)c2cc(Cl)ccc2OC)C1 (centres undefined)	i	i	10	8	0	33*
COc1ccccc1C1=NOC(COc2ccc3c(C)cc(=O)oc3c2)C1 (centres undefined)	-8.5*	i	18	9	2	40*
COc1cc(CNC(C)C23CC4CC(CC(C4)C2)C3)ccc1OCC(=O)NC(C)(C)C (centres undefined)	i	i	6	-5	0	-16
CCN(CC)CCCNC(=O)c1cc(-c2ccc(O)cc2)on1	i	i	12	-9	0	-4
CCOC(=O)C1(CCOC)CCN(Cc2ccc3nonc3c2)CC1	i	i	-10	327*	0	2
CCCCNc1nc(-c2ccccc2)c(C(=O)OCC)cc1C#N	i	i	21	-2	0	44*
CC(C)c1ccc(N(CC(=O)NC2CCCCC2)C(=O)CCC(=O)Nc2ccccn2)cc1	i	i	20	15	0	9
CCCCOc1ccc(C(=O)CCN2CCCCC2)cc1	i	i	37	42	0	46*
COc1ccc(C(=O)C2CCCN(Cc3c[nH]c4ccccc34)C2)c(OC)c1 (centres undefined)	i	i	14	-8	0	28*
COc1ccc(-c2nn(-c3ccccc3)cc2CNCCN2CCOC2=O)c(F)c1	i	i	7	-12	-3	-21
CCOc1ccc(N(CC(=O)Nc2cc(OC)cc(OC)c2)S(=O)(=O)c2c(C)[nH]c(=O)[nH]c2=O)cc1	i	i	-3	24	0	24
Nc1nnc(-c2ccncc2)s1	i	i	5	-3	1	-5
SMILES	CHT block	CHT PAM	NLRP3 yeast inh	SUMO Mot1 rescue	Bfl-1 A1 inh	NALP1 yeast inh
CCN(C[C@H]1N[C@@](CC)(C(=O)OC)[C@H]2C(=O)N(Cc3ccccc3)C(=O)[C@@H]12)C(=O)c1ccccc1	.	.	9	.	.	.
COc1cccc(CNS(=O)(=O)c2ccc3c(c2)C(C)(C)C(=O)N3C)c1	i	i	5	-3	1	3
O=C(Nc1ccc(-n2cnnn2)cc1)C1CCCN1C(=O)NC1CCCCC1 (centres undefined)	i	i	-12	105	1	1
CN(C(=O)CSc1nc2ccccc2c(=O)n1-c1ccc(F)cc1F)C1CCS(=O)(=O)C1 (centres undefined)	.	.	-3	-1	0	.
COC(=O)CSc1nnc(-c2ccc(S(=O)(=O)N3CCCC3)cc2)n1C	i	i	2	1	1	42*
Cn1c(=O)c(C(=O)COC(=O)c2cc(-c3ccco3)nc3ccccc23)c(N)n(CC2CC2)c1=O	-5.5*	i	10	-9	-1	26
CC(NC(=O)c1ccccc1F)c1nnc(SCc2nc3ccccc3c(=O)[nH]2)n1C (centres undefined)	i	i	1	292*	0	-3
COc1cc(C(CCN2CCCC(C)C2)c2c(OC)cc(OC)c3c2OC(=O)CC3c2ccc(N(C)C)cc2)cc(OC)c1OC (centres undefined)	-5.1*	i	15	4	0	15
Cc1ccsc1C(=O)N1CCCC(CO)(Cc2ccccc2F)C1 (centres undefined)	i	i	29	4	-1	12
Oc1c(Br)cc(Br)cc1/C=N/Nc1ccc(Cl)nn1	i	i	.	25	0	41*
COC(=O)c1ccccc1SC1CC(=O)N(c2ccccc2)C1=O (centres undefined)	i	i	11	23	1	78*
CCCCCCNC1=NCCS1	i	i	5	720*	0	-2
CNS(=O)(=O)c1cccc(C(=O)OCc2cc(=O)oc3c(C)c(O)ccc23)c1	-6.3*	i	8	-4	0	2
CC(C)(C)OC(=O)NCc1ccc(NC(=O)c2nc[nH]c2C(=O)NCCCNC(=O)c2[nH]cnc2C(=O)Nc2ccc(CNC(=O)OC(C)(C)C)cc2)cc1	.	.	2	3	-1	.
Cc1nn(CC(=O)NC2CCC(C)CC2)c(C)c1[N+](=O)[O-] (centres undefined)	.	.	16	-10	0	.
O=[N+]([O-])c1cc(Cl)ccc1N1CCN(c2cccc(C(F)(F)F)c2)CC1	i	i	11	-14	0	18
O=C(c1ccc2ccccc2c1)N1CCN(c2ccc(C(F)(F)F)cn2)CC1	i	i	1	316*	1	7
COc1cc(OC)c2c(-c3ccccc3)cc(=O)oc2c1	i	i	-2	319*	-1	-16
S=C1NC2(CCCCC2)NN1c1ccccc1	i	i	22	364*	0	9
COC(=O)c1c(NC(=O)c2ccco2)sc(C)c1C	i	i	14	.	1	9
Cc1nnc(SCC(=O)Nc2c(Cl)cccc2Cl)[nH]c1=O	i	i	6	-16	1	1
CCCCCCCNC(=O)CN1C(=O)CSc2ccc(S(=O)(=O)N3CCOCC3)cc21	i	i	22	82	-1	22
O=C1COc2ccc(C(=O)COC(=O)CNC(=O)c3ccccc3)cc2N1	i	i	12	-7	-1	-7

Source: PubChem
